# IL1B secr inh = inflammasome signaling inhibition, IL-1 beta readout | THP-1 LPS/ATP IL-1B secretion, AlphaLISA, 16 h; hits give low values | AID 743279 | activity change, % at 57.5 µM | hit rate 4.7% among 360,000; in the data active = activity change below about -50%; inconclusive = mostly about -30% to -49%
#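 THP-1 cells pretreated 1 hr with compounds (up to 57.5 uM final), then stimulated with LPS (250 ng/mL final) plus ATP (1.25 mM final); secreted IL-1B measured by AlphaLISA after 16 hr, decreased signal indicating inhibition.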
# HT1080NT lethal = kills 2HG-producing HT-1080-NT fibrosarcoma cells | hit rate 1.6% among 360,000 | HT-1080-NT fibrosarcoma viability, CellTiter-Glo ATP luminescence, 48 h | AID 686970 | Potency, µM (series often up to 46.1 µM), actives largely listed as cytotoxic;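 also: NT is the 2HG producing partner of a matched IDH1 knockdown line; nearly all actives have a fitted effect of over 55% in size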
#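 HT-1080-NT fibrosarcoma cells (2HG-overproducing), 750 cells/well in RPMI with 5% FBS, dosed after 2 h and incubated 48 h at 37C. CellTiter-Glo luminescence normalized to DMSO and no-cell wells; concentration-response curves fitted and classed.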
# uPA generation = cell surface uPA generation inhibition; Potency, µM (series often up to 38.3 µM), hits mostly inhibitors; cell surface uPA generation assay, qHTS; hit rate 0.31% among 330,000; active = well fitted inhibition curve with a large enough effect; inconclusive = small, poorly fitted or top-dose-only effect; inactive = no such curve, though single readings can be large or run the other way; tested in mouse RAW 264.7 cells; also: nearly all actives have a fitted effect of over 55% in size
# DT40 TDP1 no CPT = qHTS for Inhibitors of human tyrosyl-DNA phosphodiesterase 1 (TDP1): qHTS in cells in absence of CPT; AID 686978, 2013; hit rate 15% among 420,000; DT40 Tdp1-/- hTDP1 cells, no CPT, ATP luminescence, 48 h; Potency, µM (top dose mostly 46.2 µM), actives largely listed as inhibitors; also: nearly all actives have a fitted effect of over 55% in size
#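 Chicken DT40 Tdp1-/- cells complemented with human TDP1, screened without camptothecin (DMSO vehicle only), 400 cells/well. Compounds pin-transferred, cells incubated at 37 °C for at least 48 hr. Growth read as ATP-dependent luminescence (CellTiter-Glo, 30 min at RT).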
# HT1080 IDH1KD tx = HT-1080 IDH1 knockdown cell toxicity (counter line); HT-1080 IDH1 knockdown viability, ATP luminescence, 48 h; hit rate 2% among 360,000; Potency, µM (doses to about 46.1 µM), most hits filed as cytotoxic
#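 Cytotoxicity counter-line: IDH1KD HT-1080, 48 h, CellTiter-Glo. Curves classed by r2, magnitude and activity.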
# TDP1 cell CPT = DT40-hTDP1 cell growth loss with CPT; chicken DT40 Tdp1-/-;hTDP1 cells + 20 nM CPT, ATP luminescence, 48 h; Potency, µM (doses to about 46.2 µM), usual class: inhibitors; hit rate 12% among 420,000; AID 686979; also: nearly all actives have a fitted effect of over 55% in size
#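 Cell growth measured by CellTiter-Glo luminescence after a minimum 48 h, 37 C compound exposure with 20 nM CPT in Tdp1-knockout DT40 cells stably expressing hTDP1, seeded 400/well; qHTS titration format.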
# Hits are given with their value; i = inactive; ? = inconclusive; nt = no result given; [ ] = remark or other dose. Hits are enriched below; roughly 19% of the tested compounds scored in any of these assays. Unless noted, calls follow the shape of the dose curve; as a rule, active = well fitted curve in the direction sought with a large enough effect; inconclusive = small, poorly fitted or top-dose-only effect, or another doubt; inactive = no such curve, though single readings can be large; an effect the other way counts as inactive or inconclusive.
SMILES,IL1B secr inh,HT1080NT lethal,uPA generation,DT40 TDP1 no CPT,HT1080 IDH1KD tx,TDP1 cell CPT
CN(C)S(=O)(=O)Oc1cccc(C(=O)Nc2ccccc2Cl)c1,i,i,i,?,i,?
Cc1ccc(C(=O)N2C(CC(=O)Nc3ccc(Cl)cc3)C(=O)NC3CCCCC32)cc1 (stereo not drawn),i,5.8µM,i,?,5.17µM,16.4µM
C[C@H](CO)N1C[C@H](C)[C@H](CN(C)C(=O)OCc2ccccc2)OCc2cnnn2CCCC1=O,i,i,nt,i,i,i
CC(=O)Nc1ccc(-c2ccnc3c2CC(C(=O)NCC2CC2)O3)cc1 (stereo not drawn),i,?,nt,8.2µM,16µM,13µM
CNC(=O)c1c(NC(=O)Cc2coc3ccc(OC)cc23)sc2c1CCCC2,nt,nt,nt,20.6µM,nt,16.4µM
COc1cccc2sc(N3CCN(C(=O)c4ccco4)CC3)nc12,i,i,i,?,i,i
CC1CN(S(=O)(=O)c2ccc(C(=O)Nc3nnc(-c4ccccn4)o3)cc2)CC(C)O1 (stereo not drawn),i,i,i,i,i,i
O=C(NCCN1CCN(c2ccccc2)CC1)Nc1ccc(Cl)cc1,?,?,i,i,i,i
CCOC(=O)c1ccccc1NC(=O)c1sc2nc3n(c(=O)c2c1C)CCCC3,nt,nt,nt,i,nt,?
COc1ccc(-c2ccc(C(=O)Nc3ccc(C(C)C)cc3)c3occc23)c(C)c1,i,i,nt,16.4µM,i,?
CCc1cccc(NS(=O)(=O)c2ccc3c(c2)oc(=O)n3C)c1,i,i,i,?,i,?
CCOc1ccc(-c2onc(C(F)(F)F)c2-c2cscn2)c(O)c1,i,i,nt,?,?,11.2µM
N#Cc1cccnc1N1CCN(C(=O)c2cccc3c2C(=O)c2ccc(-c4ccc(Cl)c(C(F)(F)F)c4)cc2S3(=O)=O)CC1,i,i,i,i,i,?
CCOC=C1C(=O)N(C(C)=O)c2cc(OC)c(OC)cc21,i,i,i,i,i,?
CC1CCCCC1NC(=S)Nc1ccc(SC(F)F)cc1 (stereo not drawn),-80,?,i,?,?,?
COc1ccc(S(=O)(=O)N2CCC(C)CC2)cc1OC,i,i,i,i,i,i
CCCCNC(=O)O[C@@H]1C[C@H]2CCCC(=O)N3CC[C@@H](C1)[C@@H]23,i,i,i,i,i,i
CC1Cn2cc(C(=O)Nc3cccc(C(F)(F)F)c3)c(=O)c3c(Cl)ccc(c32)O1 (stereo not drawn),nt,nt,nt,i,nt,i
N#Cc1ccccc1S(=O)(=O)N1CCNS(=O)(=O)c2ccccc21,i,i,i,i,i,i
CCOC(=O)c1nnc(-c2ccc(C)cc2)nc1Sc1ccccc1Cl,-96.5,i,i,16.4µM,i,?
CCOC(=O)C1(Cc2cccc(OC)c2)CCN(C/C=C/c2ccc(OC)cc2)CC1,-170.9,13µM,i,5.17µM,?,5.8µM
NS(=O)(=O)c1cccc(NC(=O)Nc2ccc(Cl)cc2)c1,?,i,i,i,i,i
O=C1c2ccccc2C(c2nc3ccccc3[nH]2)N1Cc1ccco1 (stereo not drawn),i,i,nt,i,i,i
CN(C(=O)CSCC(=O)Nc1ccc(Cl)cc1)C1CCCCC1,-53.2,?,i,14.6µM,i,?
Cn1ncc2c(Nc3ccc4ccccc4c3)ncnc21,i,?,i,?,i,?
SMILES,IL1B secr inh,HT1080NT lethal,uPA generation,DT40 TDP1 no CPT,HT1080 IDH1KD tx,TDP1 cell CPT
CCC(C)c1ccc(NC(=O)c2c([N+](=O)[O-])cnn2CC)cc1 (stereo not drawn),i,i,i,?,i,?
CCN(CC(=O)NCc1ccco1)S(=O)(=O)c1ccc(OC)cc1,i,i,i,i,i,i
COC(=O)c1ccccc1NC(=O)CSc1nc2ccccc2nc1Cc1ccc(F)cc1,nt,nt,nt,i,nt,i
COc1cc2c(cc1OC)C(C)N(C(=O)c1cc(Cl)nc(Cl)c1)CC2 (stereo not drawn),i,?,?,?,?,7.31µM
O=C(NC1CCCCC1)C1c2ccccc2OCC(=O)N1Cc1ccc2c(c1)OCO2 (stereo not drawn),i,i,nt,i,i,i
Cc1ccc(Nc2ccc(C(=O)N3CCCC3)cn2)c(C)c1,i,i,i,26µM,i,?
CCOc1cc(CNCCCN2CCOCC2)ccc1OCC(=O)NC(C)(C)C,i,i,i,i,i,i
CCOc1cc(/C=N/Nc2cc(C)nc(-n3nc(C)cc3C)n2)ccc1O,i,5.8µM,?,2.31µM,5.8µM,2.59µM
C[C@H](NC(=O)N1CCC(Cc2ccccc2)CC1)C(=O)O,i,i,i,i,i,i
CSc1ccccc1CNc1nc(NCC2CC2)nc2ccsc12,-106,18µM,nt,21µM,21µM,15µM
Cc1cc(C)c2c(CC(=O)N(Cc3ccc(N(C)C)cc3)Cc3ccco3)coc2c1,nt,nt,nt,21µM,nt,15µM
O=C(Nc1ccc(N2CCN(C(=O)c3ccc(Cl)cc3)CC2)cc1)c1ccc2c(c1)OCCO2,-61,?,nt,23µM,i,13µM
C/C(=N\NC(=S)Nc1cc(S(=O)(=O)N2CCOCC2)ccc1Cl)c1ccc(N2CCOCC2)cc1,i,i,i,2.6µM,i,2.9µM
O=C(NCCN1CCN(Cc2ccc([N+](=O)[O-])cc2)CC1)C(=O)Nc1ccccc1,i,i,i,i,i[9.24 µM],i
c1ccc(CN2CCN(c3nc(-c4ccccc4)nc(-n4ccnc4)n3)CC2)cc1,?,?,nt,18.4µM,?,16.4µM
Cc1nnc2sc(-c3ccc(NC(=O)c4ccc(-c5ccc(Cl)cc5Cl)o4)cc3)nn12,i,i,i,?,i,16µM
CC1(OC(=O)C2CCCC2)C(=O)C=C2C=C(c3ccsc3)N(C3CCCCC3)C=C2C1=O (stereo not drawn),i,i,i,21µM,i,21µM
Cc1ccc(N(CC(=O)Nc2cc(C)ccc2C)S(=O)(=O)c2c(C)noc2C)cc1,nt,nt,nt,23.1µM,nt,?
COc1ccc2[nH]c(=O)c(CN(C(=O)NC3CCCCC3)C3CCCCC3)cc2c1,i,i,i,21µM,i,21µM
CCN(C(=O)CSc1nnc(-c2cc3occc3n2C)n1-c1ccccc1C)c1ccccc1,nt,nt,nt,i,nt,i
c1ccc(-c2ccc(N3CCCC4(CCNCC4)C3)cc2)cc1,nt,nt,nt,2.6µM,nt,5.8µM
CC(=O)n1cc(N(C(=O)CCl)c2ccc([N+](=O)[O-])cc2)c2ccccc21,-101,23µM,i,2.6µM,?,2.3µM
CSC1=NS(=O)(=O)c2c(C)nn(C)c2S1,i,i,i,?,i,?
O=S(=O)(NCC(c1cccnc1)N1CCN(Cc2ccccc2)CC1)c1ccccc1 (stereo not drawn),i,i,i,?,i,i
Cc1ccc(NC(=O)CN2C(=O)S/C(=C\c3cc(C)n(C)c3C)C2=O)cc1,i,i,i,i,i,i
CCOc1ccc(CNCc2c(C(=O)O)c(C)n(Cc3ccc(C)cc3)c2C)cc1,nt,nt,nt,18µM,nt,?
Cc1nc2ccccc2n1CC(O)COCC1CC=CCC1 (stereo not drawn),?,i,i,10.3µM,i,14.6µM
Cc1cccc(NS(=O)(=O)c2ccc3oc(=O)ccc3c2)c1C,i,i,i,i,i,?

# Screening results deposited in PubChem by National Center for Advancing Translational Sciences (NCATS).
